Experiment [1] has as its target T1, Aspartate--tRNA(Asp/Asn) ligase (Mycobacterium tuberculosis (strain ATCC 25618 / H37Rv)) (UniProt P9WFW3). Note: in the data most compounds retested in dose-response had high values.
T1 sequence (whole entry): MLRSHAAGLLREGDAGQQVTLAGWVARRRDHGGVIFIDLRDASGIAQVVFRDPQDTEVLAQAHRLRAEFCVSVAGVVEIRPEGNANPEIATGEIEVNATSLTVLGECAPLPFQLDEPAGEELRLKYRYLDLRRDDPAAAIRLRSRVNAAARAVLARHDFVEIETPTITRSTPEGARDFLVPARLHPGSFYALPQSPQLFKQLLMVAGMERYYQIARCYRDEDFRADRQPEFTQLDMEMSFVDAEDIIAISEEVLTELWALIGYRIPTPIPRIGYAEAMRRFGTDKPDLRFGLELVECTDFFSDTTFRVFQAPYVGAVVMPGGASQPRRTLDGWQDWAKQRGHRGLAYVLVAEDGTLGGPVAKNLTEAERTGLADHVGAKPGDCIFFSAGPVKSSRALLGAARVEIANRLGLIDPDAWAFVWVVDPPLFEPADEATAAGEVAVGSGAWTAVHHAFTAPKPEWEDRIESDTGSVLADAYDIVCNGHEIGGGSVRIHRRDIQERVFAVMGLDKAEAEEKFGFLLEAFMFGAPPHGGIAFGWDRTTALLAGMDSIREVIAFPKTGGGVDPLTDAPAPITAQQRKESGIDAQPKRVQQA
Description: Assay for Asp RNA synthetase-1 from Mycobacterium tuberculosis. It is filed as functional. The arrangement: scale not given: direction of the effect not stated beside the values. Conditions: 30 µM.

In experiment [2] the target is Shiga toxin 2 (Escherichia coli O157:H7) (UniProt P09385+P09386). Description: E. coli 0.157:H7 Shiga Toxin SOP - stx2 screening assay. It is filed as functional. The arrangement: scale not given: direction of the effect not stated beside the values. To be noted: 30 µM.

On to `CSCC(C)(O)CNC(=O)c1ccc(Br)cc1F` (stereo not drawn), for which the results for the Percent Effect in experiment [1] and in experiment [2] were 3.26% and 13.2%, respectively.

As for `Cc1ccc(CNC(CN2CCN(C)CC2)c2ccccc2)cc1` (stereo not drawn), the Percent Effect in experiment [1] is 3.88%; in experiment [2], -2.09%.

As for `Cc1nc(CNCC2CCCN2c2cccnn2)no1` (stereo not drawn), the Percent Effect was -2.08% in experiment [1] and -15.8% in experiment [2].

As to `COc1ccc(CNCCc2cc(F)cc3c2OCOC3)cc1O`, the Percent Effect in experiment [1] was 3.65%; in experiment [2], -23.1%.

`CC(COc1ccccc1)NCc1nc(-c2cccnc2)no1` (stereo not drawn): the Percent Effect in experiment [1] was -2.31%; in experiment [2], 1.39%.

With `CNC(=O)C1Cn2ccnc2C2(CCN(Cc3cccc(C)n3)CC2)O1` (stereo not drawn), the Percent Effect was 1.82% in experiment [1] and 0.0939% in experiment [2].

As to `CC(C)Cc1noc(CN2CCN(C(=O)c3ccco3)CC2)n1`, the Percent Effect was -0.114% in experiment [1] and -20% in experiment [2].

For the compound `CNc1ccc(CC2CCCN(C(=O)c3cncnc3C)C2)nn1` (stereo not drawn), the results for the Percent Effect in experiment [1] and in experiment [2] were 0.485% and 29.8%, respectively.

`Cc1ccc(N2CCCN(C(=O)CC3CCCO3)CC2)nn1` (stereo not drawn): the results for the Percent Effect in experiment [1] and in experiment [2] were 10.1% and 18.1%, respectively.

Consider `O=C1[C@H]2CC[C@H](CN(S(=O)(=O)c3ccccc3)C2)N1Cc1cscn1`, for which the Percent Effect in experiment [1] is 1.23%; in experiment [2], -25.8%.

For the compound `Cc1ccc(S(=O)(=O)N2C[C@H]3C[C@H](NC(=O)c4ccn(C)n4)[C@H]3C2)cc1`, the Percent Effect in experiment [1] was 1.35%; in experiment [2] it was -2.81%.

Regarding `CNC(=O)C1CCN(C(=O)CCn2cccn2)CC1`, the results for the Percent Effect in experiment [1] and in experiment [2] were 6.32% and 26%, respectively.

Turning to `O=C(c1cccc2c1OCCO2)N1CCCC(n2ccnc2)C1` (stereo not drawn), the Percent Effect in experiment [1] was -1.01%; in experiment [2] it was 21.1%.

Take `O=C1CC2(CCCCN2C(=O)c2ccsc2)CN1CC1CC1` (stereo not drawn): the values for the Percent Effect in experiment [1] and in experiment [2] were -2.94% and -8.01%, respectively.

Turning to `CCC(=O)N1CCC(c2nnc(Cn3cccn3)n2C2CC2)CC1`, the results for the Percent Effect in experiment [1] and in experiment [2] were -6.07% and -3.53%, respectively.

As to `CCc1ccc(CCC(=O)N2CCOCC2c2ncon2)cc1` (stereo not drawn), the figures for the Percent Effect in experiment [1] and in experiment [2] were 2.77% and 20.7%, respectively.

Regarding `Cc1cccc(CN2CCc3c(nc(N4CCC(C)CC4)[nH]c3=O)C2)n1`, the results for the Percent Effect in experiment [1] and in experiment [2] were -2.78% and 10.7%, respectively.

Consider `Cc1ccc([C@]2(O)CC[C@H]3CN(Cc4cccc(Cl)c4Cl)C[C@H]32)nc1`, for which the results for the Percent Effect in experiment [1] and in experiment [2] were 7.16% and 6.78%, respectively.

For the compound `COc1ccc(CC(=O)N2C[C@@H]3COC[C@]3(CN(C)C)C2)cc1`, the Percent Effect in experiment [1] was -5.29%; in experiment [2], -4.41%.

The record behind these values is ChEMBL document CHEMBL3988442, “University of Dundee, Small-Polar-MMV Screening Library” (2021).
